{
  "source": "PubChem BioAssay AID1794808",
  "about": "(University of Kansas High Throughput Screening Laboratory, 2022)",
  "note": "In all, about 210,000 compounds went through this assay and about 520 (0.25%) were called active. This is one part of a sample in which actives are shown more often than they occur. Values without a mark were called inactive. No stated cut-off is given here; in the data, active means inhibition above about 50%; inactive means the rest.",
  "data": [
    {"test_system": "Plasmodium falciparum apicoplast DNA polymerase (apPOL)", "test": "Pf-apPOL inhibitors, biochemical, fluorescence (AID 1794808)", "details": "Recombinant Pf-apPOL, molecular beacon fluorescence, 1.5 h; at 10 µM; hits give high values", "values": [
      {"smiles": "O=C(NCc1cccc(F)c1)C1CCc2sc(C(=O)N3CCCC3)cc2C1", "note": "(configuration not stated)", "inhibition": "-2.5%"},
      {"smiles": "Cc1ccc(C(=O)N2CCN(c3ccc(F)c(Cl)c3)C(=O)C2C)cc1", "note": "(configuration not stated)", "inhibition": "69.1% (active)"},
      {"smiles": "Cc1ccc2nc3c(nc2c1)C(=O)c1ccccc1C3=O", "inhibition": "-3.7%"},
      {"smiles": "Cc1cccc(NC(=O)N2CC(c3nc(C)no3)C3(CCOCC3)C2)c1", "note": "(configuration not stated)", "inhibition": "-0.4%"},
      {"smiles": "Nc1ccc2nc(SCC(=O)NC3CC3)sc2c1", "inhibition": "6.4%"},
      {"smiles": "Cn1nc(-c2nnc(-c3ccccc3Cl)o2)c2c1CCN(C(=O)CCc1ccccc1)C2", "inhibition": "-2.8%"},
      {"smiles": "Cc1cc(NC(=O)N2CC3CCCN3c3ccccc32)ccc1Br", "note": "(configuration not stated)", "inhibition": "0.1%"},
      {"smiles": "COc1cccc(/C=c2\\sc3nc(=O)c(C)nn3c2=O)c1", "inhibition": "1.4%"},
      {"smiles": "Cc1ccc(C)c(OCC(=O)Nc2ccccc2C(N)=O)c1", "inhibition": "4.8%"},
      {"smiles": "O=C(NC1CC1)c1cccc(OCC2CCCN(C(=O)C3CCCCC3)C2)c1", "note": "(configuration not stated)", "inhibition": "-3.3%"},
      {"smiles": "COc1ccc(C(=O)N2CCN(c3nc(C(C)C)c4c(c3C#N)CC(C)(C)OC4)CC2)cc1", "inhibition": "-3.4%"},
      {"smiles": "Cc1cccc(S(=O)(=O)N2CCSC2c2ccccc2)c1", "note": "(configuration not stated)", "inhibition": "95.2% (active)"},
      {"smiles": "O=C(Cc1ccsc1)N1CCn2cnnc2C1", "inhibition": "0.2%"},
      {"smiles": "CCC(=O)N1CCC(COc2ccccc2C(=O)N2CCCCC2)CC1", "inhibition": "-0.7%"},
      {"smiles": "O=C(c1cc(F)cc(F)c1)N1CCC(c2cnn(-c3cccc(F)c3)c2)CC1", "inhibition": "-5.6%"},
      {"smiles": "COc1ccc(CC2(C)OC(c3ccc(C(C)(C)C)cc3)=NN2C(C)=O)cc1", "note": "(configuration not stated)", "inhibition": "5.3%"},
      {"smiles": "CCCCC(NC(C)=O)C(=O)O", "note": "(configuration not stated)", "inhibition": "4.1%"},
      {"smiles": "COc1ccc2nc(SCC(=O)NCc3cccs3)[nH]c2c1", "inhibition": "-5.8%"},
      {"smiles": "COc1ccc2nc(SCC(=O)c3ccc(Cl)c(Cl)c3)[nH]c2c1", "inhibition": "79.6% (active)"},
      {"smiles": "CC1(C(=O)O)NC(c2cc(Cl)ccc2O)C2C(=O)N(c3ccc(Cl)cc3)C(=O)C21", "note": "(configuration not stated)", "inhibition": "-9.1%"},
      {"smiles": "Cc1nc(C(=O)NCc2ccc(C(F)(F)F)cc2)c(C)o1", "inhibition": "-4.9%"},
      {"smiles": "O=C(CSc1ccc(C(F)(F)F)cc1[N+](=O)[O-])NCCOc1ccccc1", "inhibition": "57.6% (active)"},
      {"smiles": "CN(C)c1ccc(/C=C(\\C#N)c2ccc([N+](=O)[O-])cc2)cc1Br", "inhibition": "-5.5%"},
      {"smiles": "O=C(CCCn1cccc1)Nc1nc(-c2ccco2)cs1", "inhibition": "0.6%"},
      {"smiles": "O=C(NCCCN1CCOCC1)c1cc2c(=O)oc3ccccc3c2s1", "inhibition": "1.2%"},
      {"smiles": "COc1cc(Cl)c(NC(=O)C2CCCN(c3nccc(C)n3)C2)c(OC)c1", "note": "(configuration not stated)", "inhibition": "2.3%"},
      {"smiles": "COc1ccc(NCN2C(=O)c3cc(Cl)c(Cl)cc3C2=O)cc1", "inhibition": "7.8%"}
    ]}
  ]
}
